In the library only some 9.4% were active in any assay of this set; here they are far more common.
HTT cytoprotect = cytoprotection in Huntington HTT-Q103 PC12 cell model. PC12 HTT-Q103 induced, cytoprotection, ATP luminescence, 40 h. Potency, µM (highest dose often 56.4 µM), for inactives: cytoprotection (ATP increase), most hits filed as activators. 0.14% of 230,000 active. AID 1471; note: potency is the fitted concentration of half-maximal effect; % of control where 0% means no effect; nearly all actives have a fitted effect of over 45% in size
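Cells were plated at 1500 per well in phenol red-free DMEM with 5% equine and 5% calf serum. Tebufenozide (100 nM final) and compounds were added, then ATPlite reagent, and luminescence was read.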
IMPase inh = membrane-permeable compound that blocks inositol monophosphatase; CHO-M1 cells, IP1 accumulation, HTRF TR-FRET ratio; 120,000 tested, under 10 active; inhibition (IP1 accumulation), % at 46.1 µM; active = well fitted curve in the direction sought with a large enough effect in the signal ratio, not every such curve was filed as active; inconclusive = small, poorly fitted or top-dose-only effect, or a change in a side signal; inactive = no such curve, though single readings can be large or run the other way; the % refers to the signal ratio;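 note: cells stimulated with carbachol in lithium chloride buffer; plate controls were DMSO basal wells for no effect and reference inhibitor wells for full effect; higher means more IMPase inhibition seen as more IP1 and lower FRET ratio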
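Elevated IP1 in lysates lowers TR-FRET signal (665/620 ratio and 620 channel reported). Cells were CHO-M1, given carbachol (50 uM as added) plus 50mM LiCl, pH 7.4, 30 min, 37C; compounds titrated up to 46 uM; AC50 by Hill equation.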
HttQ103 aggreg = reduces HttQ103-GFP aggregates in PC12 cells; PC12 HttQ103-GFP aggregates, Acumen cytometry, 40 h; Potency, µM (series often up to 46.1 µM), without a hit: at the highest dose activity change, negative = inhibition, most hits filed as inhibitors; 1.1% of 220,000 active; AID 1688; note: potency is the fitted concentration of half-maximal effect; % is set by controls: 0 for no effect and ±100 for the full control effect; nearly all actives have a fitted effect of over 60% in size
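PC12 cells with ecdysone-inducible HTT exon1 Q103-GFP, induced by 100 nM tebufenozide, given compounds in a concentration series. GFP aggregates (1–25 um, 6 SD above background) counted in lysates by laser-scanning cytometry, 488 nm excitation.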
ALDH1A1 block = inhibitors of human aldehyde dehydrogenase 1A1 | P00352 | Purified ALDH1A1, NADH fluorescence, propionaldehyde substrate | Potency, µM (top dose mostly 75.3 µM), without a hit: at the top dose activity, negative = inhibition, most hits filed as inhibitors | 7.3% of 220,000 active; active = well fitted inhibition curve with a large enough effect, not every such curve was filed as active; inconclusive = small, poorly fitted or top-dose-only effect, or another doubt; inactive = no such curve, though single readings can be large or run the other way;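 note: potency is the fitted concentration of half-maximal effect; plate controls were no enzyme wells and a reference inhibitor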
Target sequence (P00352 whole entry, looked up): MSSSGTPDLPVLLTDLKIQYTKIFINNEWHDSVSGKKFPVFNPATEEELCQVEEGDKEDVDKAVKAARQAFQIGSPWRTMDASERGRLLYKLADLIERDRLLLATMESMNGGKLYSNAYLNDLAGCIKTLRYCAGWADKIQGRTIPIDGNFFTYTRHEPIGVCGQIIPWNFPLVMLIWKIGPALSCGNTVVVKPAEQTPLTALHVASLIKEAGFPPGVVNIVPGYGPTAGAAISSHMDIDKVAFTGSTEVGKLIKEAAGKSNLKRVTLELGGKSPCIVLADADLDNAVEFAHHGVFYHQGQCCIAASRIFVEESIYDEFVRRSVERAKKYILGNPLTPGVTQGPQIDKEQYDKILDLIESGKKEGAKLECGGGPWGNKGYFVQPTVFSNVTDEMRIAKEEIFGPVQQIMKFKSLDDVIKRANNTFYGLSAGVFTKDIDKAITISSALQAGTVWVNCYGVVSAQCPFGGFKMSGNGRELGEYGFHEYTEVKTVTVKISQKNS
IMPase Li inh = cell-permeable IMPase inhibitors with lithium potentiation; CHO-M1 cells, IP1 TR-FRET (IP-One), carbachol + lithium; Potency, µM (doses to about 59.4 µM), for the others: at the top dose activity, negative = IMPase inhibition, most hits filed as inhibitors; 0.35% of 210,000 active; AID 1457;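 note: IP1 builds up when IMPase is blocked and the TR-FRET signal falls; potency is the fitted concentration of half-maximal effect; plate controls were basal vehicle for no effect and high inhibitor control for full effect; nearly all actives have a fitted effect of over 50% in size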
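Test compounds were applied to CHO-M1 cells previously cultured for 16–30 h at 2000 per well. A small lithium amount accompanied them; after 30 min at 37C, IP1 was quantified by TR-FRET.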
HPGD inh = inhibitors of human 15-hydroxyprostaglandin dehydrogenase (HPGD); P15428; purified HPGD, NADH fluorescence kinetic, PGE2 substrate; Potency, µM, for inactives: top-dose activity change, negative = inhibition, hits mostly inhibitors; 4.3% of 150,000 active; AID 894; active = well fitted inhibition curve with a large enough effect, not every such curve was filed as active; inconclusive = small, poorly fitted or top-dose-only effect, or another doubt; inactive = no such curve, though single readings can be large or run the other way; note: potency is the fitted concentration of half-maximal effect; % is set by controls: 0 for no effect and ±100 for the full control effect
Target sequence (P15428 whole entry, looked up): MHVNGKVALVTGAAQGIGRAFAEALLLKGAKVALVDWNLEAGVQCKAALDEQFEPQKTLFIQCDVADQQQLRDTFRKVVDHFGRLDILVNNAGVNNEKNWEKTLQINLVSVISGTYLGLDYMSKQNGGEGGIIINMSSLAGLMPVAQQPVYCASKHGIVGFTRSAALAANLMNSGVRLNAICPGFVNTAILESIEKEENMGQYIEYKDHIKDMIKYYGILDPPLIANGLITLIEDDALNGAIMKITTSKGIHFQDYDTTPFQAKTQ
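20 nM HPGD preincubated 15 min at room temperature with compound in 50 mM Tris-HCl pH 8, 0.01% Tween 20. Started with 1 mM NAD+ and 30 uM prostaglandin E2; NADH fluorescence (360/450 nm) read 5 times over 30-s intervals, last minus first.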
The depositor's hits bear a star; ? = inconclusive; . = no result given; ! = a repeat was not active; [ ] = another dose, or the depositor's remark. Unless noted, calls come from the whole dose curve; as a rule, active = well fitted curve in the direction sought with a large enough effect; inconclusive = small, poorly fitted or top-dose-only effect, or another doubt; inactive = no such curve, though single readings can be large; an effect the other way counts as inactive or inconclusive.

SMILES | HTT cytoprotect | IMPase inh | HttQ103 aggreg | ALDH1A1 block | IMPase Li inh | HPGD inh
CCN1/C(=C/c2ccc3cc(C)ccc3[n+]2CC)Sc2cc(C)ccc21 | -140% | . | 1µM* | ? | ? | .
O=c1[nH]c(SCc2cccc(Cl)c2)nc2c1CCCC2 | 18% | 2 | 1% | -9% | . | .
CNC(=O)c1cc(Cl)c(OC)c(OC)c1 | 11%[10 µM] | -12 | -14% | 22µM* | -2% | ?
O=C(CSc1ccc(-c2cccs2)nn1)N1CCCCCC1 | -6%[10 µM] | -18 | 1% | -5% | -2% | 11µM*
Cc1ccccc1CCN(C(=O)CN1C(=O)c2ccccc2S1(=O)=O)C(C(=O)NCC1CCCO1)c1ccncc1 (stereo not drawn) | 22%[10 µM] | 5 | 16µM* | ? | -3% | -6%
O=C(CSc1nnnn1-c1ccccc1)NC(=O)Nc1ccc2c(c1)OCCO2 | -26% | 1 | 13% | ? | -1%[38.3 µM] | -7%
O=C1CC(c2ccccc2F)C2=C(COC2=O)N1 (stereo not drawn) | -17% | . | 18% | 18µM* | -8% | .
CC1(C)CC(=O)C(C=Nc2ccc(C(=O)c3ccccc3)cc2N=CC2=C(O)CC(C)(C)CC2=O)=C(O)C1 | -14% | . | ? | 10µM* | 20% | .
Cc1ccc(-n2nc(C)c3c2OC(N)=C(C#N)C3c2ccc(F)cc2)cc1 (stereo not drawn) | -8% | -2 | -21% | 4% | 17%[38.3 µM] | -4%
COc1ccc(Oc2nc3c(C)cccn3c(=O)c2/C=C(\C#N)c2nc3ccccc3[nH]2)cc1 | . | -1 | . | . | . | .
CCCc1[nH]nc2c1C(c1ccc(O)cc1OCC)C(C#N)=C(N)O2 (stereo not drawn) | -23% | 4 | 12% | 18µM* | 4%[38.3 µM] | -5%
Cn1c(=O)c2c(nc(CN3CCN(C(=O)c4ccco4)CC3)n2Cc2ccccc2)n(C)c1=O | -19%[0.074 µM] | 12[1.84 µM] | 21% | 13µM* | 28%[38.3 µM] | -5%
c1ccc(-c2ccc(-c3ccc(C4=NCCN4)cc3)o2)cc1 | 23%[10 µM] | . | . | ? | -9% | ?
C/C(CCC(=O)OC[C@@H]1O[C@H](C#Cc2ccccc2)C=C[C@@H]1Oc1ccc(C)cc1)=N/O[C@@H](C)c1cn([C@H](CO)Cc2ccccc2)nn1 | -13%[10 µM] | . | . | -6%[13.5 µM] | . | .
COc1ccc(Nc2nc(-c3sc(N)nc3C)cs2)cc1 | 0%[10 µM] | -7 | 30% | 7.1µM* | 28%[38.3 µM] | -23%
CC1CCCN(c2nc3c(c(=O)n(C)c(=O)n3C)n2CCSc2nc3ccccc3s2)C1 (stereo not drawn) | -5%[0.074 µM] | 6 | ? | 14µM* | 21%[38.3 µM] | -24%
Cc1ccc2cccnc2c1NC(=S)NC(=O)c1ccccc1 | -7%[10 µM] | 11 | -2% | 28µM* | 6% | -20%
CC(C)N1CCC(=NNc2ccc(S(=O)(=O)N3CCOCC3)cc2[N+](=O)[O-])CC1 | 9%[10 µM] | . | 28% | 28µM* | 3% | -8%
COc1ccc2c(c1)Cc1sc(NC(=O)c3cccs3)nc1-2 | -54%[0.074 µM] | -5 | -3% | 2.5µM* | 42%[38.3 µM] | -24%
CNc1nc(-c2ccc(N(C)C)cc2)nc2ccccc12 | -93% | . | . | -12% | 3% | ?
O=C(CCN1CCN(c2ccccc2)CC1)N/N=C/c1ccccc1OC(F)F | -19% | . | -18% | -7% | 5% | .
CC(C)n1c(SCC(=O)Nc2nc3c(s2)CCCC3)nc2c1c(=O)n(C)c(=O)n2C | 4%[10 µM] | 5 | 13µM* | -22% | 16% | -16%
Cc1nc2ccc(NC(=O)Nc3ccnc4cccnc34)cc2o1 | -17% | -2 | . | ? | 5% | -1%
CC(=O)N1CCc2cc(S(=O)(=O)CCC(=O)NCc3ccco3)ccc21 | 8% | . | -12% | 12% | -11% | .
COc1ccc(NC(=O)Nc2ccc(OC)cc2)cc1 | -3% | 1 | -2% | 9% | 28%[38.3 µM] | -5%
SMILES | HTT cytoprotect | IMPase inh | HttQ103 aggreg | ALDH1A1 block | IMPase Li inh | HPGD inh
CC(=O)c1sc(Nc2nc(C)cc(C)n2)nc1C | 0% | ? | 7%[9.22 µM] | 0.89µM* | -15%[38.3 µM] | 14µM*
COC(=O)[C@@H](N)CS | -9% | . | 13% | 3.2µM* | 1% | -12%
Cc1ccc(C(=O)NNC(=O)Cn2nnc3ccccc32)cc1 | 10%[10 µM] | . | 11%[9.22 µM] | . | . | .
CC(C)(C)OC(=O)NCCc1nnc(SCc2ccc(Cl)cc2Cl)o1 | -36% | 6 | ? | ? | 10%[38.3 µM] | ?
CC(=O)c1cccc(NC(=O)N2CCCC2C(=O)Nc2cccc(C)c2)c1 (stereo not drawn) | 3%[10 µM] | 4 | -4% | 7% | -13%[38.3 µM] | -7%
Nc1ncnc2c1ncn2CCCCC(=O)O | -7%[10 µM] | . | . | -2%[13.5 µM] | -1% | -5%
CC(C)(C)c1cc(C(c2cccnc2)N2CCN(CCO)CC2)cc(C(C)(C)C)c1O (stereo not drawn) | -66%[10 µM] | 15 | ? | ? | 8%[38.3 µM] | 14µM*
O=C(Cc1ccccc1)Nc1ccc2c(c1)C(=O)N(CC1CCCO1)C2=O (stereo not drawn) | -4% | . | 21% | ? | 0% | .
CC(=O)Cc1nsc(Nc2ccc3c(c2)OCCO3)n1 | 2% | 2 | -21% | 3.2µM* | -26%[38.3 µM] | 20µM*
O=c1c(-c2ccc(F)cc2)nc2cnc(N3CCNCC3)nc2n1-c1ccccc1 | -277% | . | . | ? | 0% | .
CC[C@@]1(O)C(=O)COc2c1cc1n(c2=O)Cc2c-1nc1cccc(C(C)C)c1c2[Si](C)(C)C | -100% | . | . | ? | -24% | ?
CCN(CC)C(=O)CSc1nc2ccc(NC(=O)CSc3nnc(COc4ccccc4C)n3C)cc2s1 | -5% | 7 | 4% | ? | -4%[38.3 µM] | 20µM*
CCOc1ccccc1Nc1nnc(SCC(=O)Nc2nc(-c3ccc(OC)cc3)cs2)s1 | 26% | . | 3% | 25µM* | -18% | .
COc1ccc(CN(C(=O)c2ccco2)c2ccc(C)cc2)cc1OC | -5% | 7 | 1% | 7.9µM* | 6%[38.3 µM] | -7%
CC1(C)CCC2=C(O1)c1ccccc1C(=O)C2=O | -360% | 13 | . | ? | 25% | -15%
O=C(NCc1ccco1)C1CCN(C(=O)c2cc3sccc3n2Cc2ccc(Cl)cc2)CC1 | -3%[10 µM] | 4 | 4%[9.22 µM] | 13µM* | 30%[38.3 µM] | -6%
c1ccc(Oc2cccc(CN3CCOCC3)c2)cc1 | 10% | ? | ? | ? | 43%[38.3 µM] | 25µM*
Cc1ccc(OCC(=O)N(c2ccc(C)cc2)S(=O)(=O)c2ccc(Cl)cc2)cc1 | . | -2 | . | . | . | .

Screens: PubChem BioAssay, National Center for Advancing Translational Sciences (NCATS)
